The list is not random: actives were taken first. Their share in the collection is about 2.4%.
D2 PAM-1: positive allosteric modulators of human D2 dopamine receptor. P14416. DiscoveRx D2 beta-arrestin cells, luminescence, 90 min; 100% = 57 uM dopamine signal. 360,000 compounds, 0.23% hits. potentiation, % (test concentration not listed); in the data active means potentiation above about 50%; inconclusive means mostly about 30% to 49%
Target sequence (P14416 whole entry, looked up): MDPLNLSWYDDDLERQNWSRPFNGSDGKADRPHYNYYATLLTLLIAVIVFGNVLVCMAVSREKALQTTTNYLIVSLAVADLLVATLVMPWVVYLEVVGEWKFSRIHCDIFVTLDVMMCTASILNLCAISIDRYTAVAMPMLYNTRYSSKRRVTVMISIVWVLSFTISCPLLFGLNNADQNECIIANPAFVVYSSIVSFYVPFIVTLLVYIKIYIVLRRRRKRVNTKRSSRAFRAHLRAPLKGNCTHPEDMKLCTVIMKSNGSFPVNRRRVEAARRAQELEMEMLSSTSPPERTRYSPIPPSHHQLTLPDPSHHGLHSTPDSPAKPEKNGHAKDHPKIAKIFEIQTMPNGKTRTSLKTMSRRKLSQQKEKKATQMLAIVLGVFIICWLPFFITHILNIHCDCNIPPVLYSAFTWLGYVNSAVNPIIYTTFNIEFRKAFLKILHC
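D2 cells co-treated with compound plus 50 nM dopamine (EC20) for 90 min at 37 deg C to detect potentiation. Beta-arrestin recruitment was read as enzyme-fragment luminescence after 1 h at ambient temperature. Full response was set by 57 uM dopamine.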
D2 PAM-2: D2 dopamine receptor (human) potentiation; HEK293 T-REx D2, calcium flux, EC20 dopamine potentiation; AID 485347; 340,000 compounds, 0.34% hits; potentiation, % at 10 µM; P14416;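 active means potentiation over 3 SD above the plate norm, cut at about 30% in these data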; further: 0% is about no effect
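Tetracycline-induced Hek293 Trex D2 cells, force-coupled to calcium, loaded with no-wash calcium dye. Compound added with 180 s kinetic read for agonism, then EC20 dopamine and a further 180 s read for potentiation.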
D2 ag-1: agonists of human D2 dopamine receptor | activation, % at 2 µM | P14416 | HEK293 T-REx D2 cells, calcium flux agonist mode | 340,000 compounds, 0.53% hits;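 active means activation over 3 SD above normal in the single-dose calcium agonist read, cut at about 30% in these data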; further: 0% is about no effect
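In this primary screen, compounds producing a positive calcium signal within 180 s of addition to tetracycline-induced, force-coupled HEK293 Trex D2 cells are flagged; cells are dye-loaded with a no-wash calcium kit beforehand.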
D2 ag-2: activates the human D2 dopamine receptor. DiscoveRx PathHunter D2 beta-arrestin, luminescence, 90 min; 100% = 57 uM dopamine signal. 360,000 compounds, 0.084% hits. P14416. activation, % (test concentration not listed); in the data active means activation above about 40%; inconclusive means between about 15% and that limit
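Agonist mode: compounds alone added to overnight-plated D2 PathHunter cells for 90 min at 37 C, with 57 uM final dopamine (EC100) defining full response. Beta-arrestin recruitment detected by chemiluminescent reagent, read after 1 h at ambient temperature.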
D2 antag: antagonizes the human D2 dopamine receptor; P14416; HEK293 TREx D2 cells, calcium flux, dopamine EC80; inhibition, % at 10 µM; 340,000 compounds, 2% hits; in the data active means inhibition above about 30%; inactive means below that, where a call was filed; further: 0% is about no effect
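Antagonism is scored as inhibition of an EC80 dopamine-evoked calcium signal in a force-coupled, tetracycline-inducible HEK293 T-REx D2 line, with compound present 180 s before agonist.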
* hit, by the source's call; ? = inconclusive; . = no result shown.

SMILES	D2 PAM-1	D2 PAM-2	D2 ag-1	D2 ag-2	D2 antag
Cc1ccc(NC(=O)CNCc2cccs2)c(Br)c1	-5	8	0	-1	32*
CCc1ccc(NC(=O)CSC2=Nc3ccccc3C3=NC(CCC(=O)NCc4cccs4)C(=O)N23)cc1 (centres undefined)	.	-14	0	.	.
COC(=O)c1c(C(=O)OC)c2cc(C(=O)c3ccccc3)ccn2c1Cl	-13	47*	0	-3	3
CCCCOc1ccc(OC(=O)c2sc3ncn(Cc4cccc(F)c4)c(=O)c3c2C)cc1	.	.	1	.	.
COc1cc(N=c2c([N+](=O)[O-])nn(-c3ccc4c(c3)OCCO4)n2O)cc(OC)c1	68*	-2	1	9	1
CCOc1ccc(-c2nnc(SCC(=O)NCCC(C)C)nc2-c2ccc(OCC)c(OC)c2)cc1OC	.	.	-1	.	.
O=C(c1ccco1)N1CCN(c2ccc(F)cc2)CC1	-1	-1	1	-1	-5
OCCC1CN(Cc2cccn2-c2ncccn2)CCN1Cc1ccccc1 (centres undefined)	-14	6	-2	-1	31*
O=c1oc2c(CN3CCCCCC3)c(O)ccc2cc1-c1nc2ccccc2[nH]1	.	-6	77*	.	14
O=C(CCc1nnc(-c2ccc(-c3ccccc3)cc2)o1)N1CCCCC1	-6	16	1	7	62*
COc1ccc(CCNC(=S)NCCc2ccc(OC)c(OC)c2)cc1OC	-5	7	-1	-1	1
O=C1CC(c2nc3ccccc3n2CCCCOc2ccccc2)CN1c1ccccc1Cl (centres undefined)	.	-1	0	.	.
COc1ccc(O)c(/C=N/NC(=O)CCC(=O)Nc2cccc(C)c2)c1	-7	-6	0	-3	-5
O=C(Nc1cccnc1)c1ccc2snnc2c1	-13	6	-1	2	35*
COc1ccccc1Nc1nc(N)nc(CN2CCCCCC2)n1	-12	-6	-1	0	-23
CCOC(=O)C1CCN(c2c(NCCN3CCN(c4ccccc4)CC3)c(=O)c2=O)CC1	-7	-18	37*	-4	-7
COc1cc(C)nc(NCc2ccccc2)n1	-12	-5	0	-2	23
Clc1ccc(Cl)c(OCCCCN2CCCCC2)c1	-15	-31	-2	-3	86*
CCN(CC(=O)Nc1cc(Cl)ccc1C)C(=O)CSCc1c(C)noc1C	-10	-16	0	0	33*
O=C(C1=C(Nc2ccccc2)c2ccccc2S(=O)(=O)N1)c1ccccc1	-19	3	0	-4	40*
O=C(Nc1ccc(F)cc1F)c1cc(-c2ccc(Cl)cc2)on1	.	-7	0	.	.
C=CCNc1nc(C(=O)OCC(=O)Nc2c(Cl)cccc2C(F)(F)F)cs1	-1	-4	0	2	36*
CCOC(=O)c1c(C)[nH]c(C)c1S(=O)(=O)N(C)CC(=O)Nc1ccc(C)c(F)c1	.	1	.	.	.
Cc1oc(-c2ccccc2F)nc1CS(=O)(=O)CC(=O)N1CCN(c2ccc(Cl)cc2)CC1	.	5	.	.	.
COc1ccc2c(C#N)c3ccccn3c2c1	70*	-2	4	7	-2
SMILES	D2 PAM-1	D2 PAM-2	D2 ag-1	D2 ag-2	D2 antag
CCN(CC)CCCNC(=O)CN1C(=O)CSc2ccc(S(=O)(=O)N3CCOCC3)cc21	-2	15	1	-1	-14
CCCN1CCN(CCCNC(=O)c2cc3c(=O)[nH]c4ccc(C)cc4c3s2)CC1	-10	-7	-1	-3	43*
COc1ccc(NC(=O)Nc2c[nH]c(=O)[nH]c2=O)c(OC)c1	.	.	1	.	.
Cc1cccc(C)c1NS(=O)(=O)c1ccc2c(c1)C(=O)c1ccccc1C2=O	60*	11	0	11	-2
O=C(Nc1ncc(S(=O)(=O)c2ccc([N+](=O)[O-])cc2)s1)c1ccc2ccccc2c1	73*	.	.	14	.
O=C(NNC(=O)c1ccccc1-n1cccc1)c1ccc(Cl)nc1	-1	-1	1	-3	-13
O=C(CN1CCc2ccccc2C1)Nc1ccc(F)cc1	-3	7	0	1	-6
COc1cccc(CN2CCC2(C)C(=O)Nc2cnc3ccccc3c2)c1F (centres undefined)	3	.	.	13	.
COc1ccccc1C1C(C(C)=O)=C(C)N=c2s/c(=C\c3cc(OC)c(OC)c(OC)c3)c(=O)n21 (centres undefined)	16	32*	1	2	3
CCC(c1ccc(O)c(O)c1)C(CC)c1ccc(O)c(O)c1 (centres undefined)	16	.	.	59*	.
O=[N+]([O-])c1ccc(S(=O)(=O)NCCN2CCOCC2)cc1	5	49*	0	3	5
O=C(CCSCc1cccc(Cl)c1)NCc1ccc(F)cc1Cl	.	2	0	.	.
COC(=O)[C@@]1(Cc2ccc(F)cc2)[C@H]2c3cc(C(=O)N4CCCC4)n(CCO)c3C[C@H]2CN1C(=O)c1ccccc1	-2	6	0	-7	-2
Cc1ccc(NC(=O)Cn2c(=O)n(-c3ccc(CC(=O)NCC4CCCO4)cc3)c(=O)c3ccccc32)cc1 (centres undefined)	.	3	0	.	.
CC1CCC/C(=C\Nc2ccc(O)cc2)C1=O (centres undefined)	54*	10	0	13	6
O=C(c1cnc(N2CCCCC2)c2ccccc12)N1CCN(c2ccc(Cl)cc2)CC1	.	-4	-1	.	.
O=C(NCc1cccs1)C1CCCN1C(=O)Nc1ccc(Cl)cc1 (centres undefined)	.	-5	1	.	32*
O=C(c1ccc(Br)cc1)c1coc2ccc(O)cc12	5	.	.	1	.
C=CCc1ccc(OCCCNCc2ccccc2)c(OC)c1	-79	-31	0	-1	62*
COc1cccc2cc(C(C)N(CCCN3CCOCC3)C(=S)Nc3cccc(C)c3)oc12 (centres undefined)	-16	-13	-1	-6	14
COc1ccc(-c2nc3n(c(=O)c2C#N)CCS3)cc1	2	.	.	3	.
CCCN(CC(=O)Nc1ccccc1C)C(=O)c1ccc(S(=O)(=O)N2CCCC2)cc1	-1	-5	1	1	30*
CCCCn1c(=O)c2c(nc3n2CCCN3Cc2ccccc2)n(C)c1=O	0	8	6	0	34*
O=C(Nc1ccc2c(c1)CCCN2C(=O)c1ccco1)c1cc([N+](=O)[O-])ccc1Cl	56*	-1	0	7	1
CCn1c(SCc2ccc(F)cc2Cl)nnc1-c1nonc1NC(C)=O	.	19	-2	.	.
